In PubChem BioAssay AID1981 (Southern Research Specialized Biocontainment Screening …, 2009):
The whole screen tested about 2,200 compounds, of which about 480 (22%) were called active. No rule for the calls is given here. These entries were drawn from the full list. Measured potencies and affinities stand elsewhere.

assay: S. Typhimurium GFP fluorescence modified counterscreen for PhoP regulon inhibitor project dose response (AID 1981); conditions: 4 h; series mostly up to 150 µM

Structure (SMILES)	outcome
Cc1nn(-c2ccccc2)c(N2CCCC2)c1/C=N/Nc1ccc(S(N)(=O)=O)cc1[N+](=O)[O-]	inactive
c1ccc2c(c1)ncn2CCCCOc1ccc2c(c1)CCC2	inactive
Cc1ncoc1C(=O)Nc1cccc(Cl)c1	inactive
CSc1cccc(NC(=O)c2ccco2)c1	inactive
CC1N(C)c2cc(NC(=O)c3ccco3)ccc2C1(C)C (centres undefined)	inactive
O=C(Nc1ccc2c(c1)oc1ccccc12)N1CCOCC1	inactive
O=C(NCC(=O)N(c1cccnc1)C(C(=O)NCc1ccco1)c1ccccc1)c1ccco1 (centres undefined)	inactive
CC(=O)c1c(C)n([O-])c2cc(F)c(F)cc2[n+]1=O	inactive
Cc1c(C(=O)Nc2cccc(Cl)c2)c2ccccn2c1CCc1ccncc1	inactive
CCOc1ccc(-c2nnc(SCc3nnc(-c4ccccc4)o3)n2-c2ccccc2F)cc1	inactive
CCC(CC)NC(=O)COC(=O)c1ccc(OCC(=O)Nc2ccccc2OC)c(OC)c1	inactive
Cc1nn(-c2ccccc2)c(C)c1C(=O)OC/C(O)=C(\C#N)c1nc2ccccc2[nH]1	inactive
COC(=O)c1sc2nc(CSc3nc4ccc(C)cc4[nH]3)[nH]c(=O)c2c1C	inactive
CCOCC(=O)Nc1ccc(F)c(F)c1	inactive
Nc1nc(N)nc(-c2ccccc2)n1	inactive
O=C(Nc1cccc(Cl)c1)Nc1ccc2c(c1)OCO2	inactive
CC(C)(C)c1ccc(NC(=O)COC(=O)c2ccc([N+](=O)[O-])s2)cc1	inactive
N/C(=N/OC(=O)c1ccccc1Cl)c1ncc([N+](=O)[O-])s1	inactive
O=C(NCCCc1ccccc1)Nc1cccc(Cl)c1	inactive
CCOC(=O)Nc1ccc(C)cc1C	inactive
CCOC(=O)c1sc(-c2ccc(C(F)(F)F)cc2)nc1O	inactive
O=C(NNc1c2ccccc2nc2ccccc12)c1ccccc1O	inactive
CC(C)c1ccc(NC(=O)N(CCc2nc3ccccc3[nH]2)C2CCCC2)cc1	inactive

Structure (SMILES)	outcome
Cc1ccc(CNC(=O)Nc2cccs2)cc1	inactive
CCCc1cc(C(=O)NNC(=S)NC(C)c2ccccc2)cs1 (centres undefined)	inactive
Cc1noc(C)c1CSc1nc2ccccc2nc1NS(=O)(=O)c1ccc(Cl)cc1	inactive
COc1ccc(C(=O)NC(=S)NCc2ccc(-c3nc4ccccc4o3)cc2)cc1OC	inactive
O=C(O)CC(NC(=S)NCc1ccccc1)C(=O)O (centres undefined)	inactive
Cc1cc(Nc2ccc(Cl)cc2)nc(N)n1	inactive
O=S(=O)(c1ccc(NC(=S)Nc2ccc3c(c2)OCO3)cc1)N1CCOCC1	inactive
O=S1(=O)C=CC(Nc2cccc(Cl)c2)C1 (centres undefined)	inactive
CC(C(=O)NC1CCS(=O)(=O)C1)N1C(=O)/C(=C/c2ccc(Cl)cc2)SC1=S (centres undefined)	inactive
CC1=C(C(=O)OCC2CCCO2)C(c2cccc(C(F)(F)F)c2)C2=C(CC(c3ccco3)CC2=O)N1 (centres undefined)	inactive
CN(CCNS(=O)(=O)c1ccc2c(c1)oc(=O)n2C)Cc1ccccc1	inactive
COc1ccc(-c2cnn3c(N)c(S(=O)(=O)C(C)(C)C)cnc23)cc1	inactive
O=C(N/N=C/C1CC=CCC1)c1ccc(Cl)cc1O (centres undefined)	inactive
N/C(=N\OC(=O)Cc1ccc(Cl)cc1)c1cccnc1	inactive
CC(=O)Nc1ccc(OC(=O)c2cccnc2)cc1	inactive
N/C(=N\OC(=O)COc1ccc(Cl)cc1)c1cccnc1	inactive
O=C(N/N=C/C1C(c2ccccc2)C1(Cl)Cl)c1cccc(Cl)c1 (centres undefined)	inactive
O=C(N/N=C/c1ccc(Cl)cc1Cl)c1cccc(F)c1	inactive
C/C(=C\C(=O)c1cccnc1)Nc1ccc(O)cc1	inactive
N#CC(CC(=O)c1ccc(F)cc1)c1ccc2c(c1)OCO2 (centres undefined)	inactive
C/C(=N\NC(=S)Nc1ccc(F)cc1)c1ccc2c(c1)OCCO2	inactive
C(=N\c1nc2ccccc2n1CCN1CCCCC1)/c1cccs1	inactive
Cc1cccc(C(=O)Nc2nnc(Cc3c[nH]c4ccccc34)s2)c1	inactive

Structure (SMILES)	outcome
CC1CN(C(=O)CCc2ccccc2)C(C)CN1C(=O)CCc1ccccc1 (centres undefined)	inactive
Cc1cccc(OCCSCc2nc3ccccc3[nH]2)c1	inactive
Cc1ccc(Cn2cnc3ccccc32)cc1	inactive
Cc1ccc(-c2nnc(SCC(=O)N3CCCc4ccccc43)n2N)cc1	inactive
Clc1ccc(-c2cnc3n2CCC3)cc1	inactive
O=[N+]([O-])c1ccc(N2CCN(CCOc3nonc3-c3ccccc3)CC2)c(Cl)c1	inactive
Cc1occc1C(=O)n1cnc2ccccc21	inactive
Nc1c(-c2ccccc2Cl)cnn1-c1cccc([N+](=O)[O-])c1	inactive
C=C(C)C1Cc2cc3ccc(=O)oc3cc2O1 (centres undefined)	inactive
CCOC(=O)C1=C(C)N(CCO)C(=O)NC1c1cccc(O)c1 (centres undefined)	inactive
O=c1c2ccccc2nnn1Cc1ccccn1	inactive
Cc1cc(C)c(C#N)c(SCC(O)CS(=O)(=O)Cc2ccccc2)n1 (centres undefined)	inactive
Nc1nnc(CC(=O)N/N=C\c2cc([N+](=O)[O-])ccc2O)s1	inactive
Cc1ccc(N=Nc2ccc(O)c(/C=N\NC(=O)c3ccc(N)cc3)c2)cc1C	inactive
Cc1cc(/C=N/NC(=O)c2cccc([N+](=O)[O-])c2)c(C)n1-c1ccc(Cl)cc1Cl	inactive
Cc1cc(C(=O)N/N=C/c2cc(Br)cc(Br)c2OC(=O)c2ccccc2)n[nH]1	inactive
C/C(=N\NC(=O)C1CC1c1ccccc1)c1cccc([N+](=O)[O-])c1 (centres undefined)	inactive
Cc1ccc2cccc(Oc3ncnc4scc(-c5ccccc5)c34)c2n1	inactive
CN(C)c1ccnc(-n2cccc2/C=N/OCc2ccccc2)c1C#N	inactive
COc1ccc(OC)c(NC(=O)c2cc3c(Cl)nc4ccccc4c3s2)c1	inactive
Cc1ccc(C)c(C(=O)NCc2ccncc2)c1	inactive
COc1ccc(CN=C2Nc3ccccc3CS2)cc1	inactive
O=c1c2cc(Br)ccc2nc(-c2ccccc2)n1O	inactive

Structure (SMILES)	outcome
CN1CCCC(OC(=O)c2ccc(Cl)cc2)C1 (centres undefined)	inactive
NC(=S)c1cc2ccc(O)cc2oc1=O	inactive
OCCCNc1nc(-c2ccc(Cl)cc2)nnc1-c1ccc(Br)cc1	inactive
CCn1c(CNC(=O)COc2ccc(C(C)C)cc2)nnc1SCC(=O)Nc1ccccc1	inactive
FC(F)(F)c1cc(C(F)(F)F)c2ccc(Oc3ccccc3)nc2n1	inactive
Cc1cc(C)c2c(c1)NC(=O)C2(O)CC(=O)c1cccs1 (centres undefined)	inactive
CC(C)(C)NC(=O)CSc1nnc(-c2ccncc2)o1	inactive
COc1ccccc1/C=C1\CCCC2=C1Nc1nnnn1C2c1ccccc1OC (centres undefined)	inactive
O=[N+]([O-])c1ccc(NCCCNS(=O)(=O)c2ccccc2)c(Cl)c1	inactive
COC(=O)c1sccc1NC(=O)CSc1ccccc1NS(=O)(=O)c1ccc(Cl)cc1	inactive
CCC(C)C(NC(=O)OCc1ccccc1)C(=O)OCN1C(=O)c2ccccc2C1=O (centres undefined)	inactive
c1ccc(-c2ncnc3nc4n(c23)CCC4)cc1	inactive
CCn1nnc(-c2ccccc2NC(=O)c2ccc(-n3cnnn3)cc2)n1	inactive
Cc1cc(-c2csc(N)n2)c(C)n1C	inactive
COc1cc(NC(=O)Nc2cccc(Cl)c2)c(OC)cc1NC(=O)CN1CCCCC1	inactive
Cc1cc(NCCN2CCOCC2)n2ncc(-c3ccccc3)c2n1	inactive
CN(C)CCNc1nc(-c2ccccc2)nnc1C(F)(F)F	inactive
COc1cc(C2SCC(=O)N2c2nnc(C34CC5CC(CC(C5)C3)C4)s2)cc(OC)c1OC (centres undefined)	inactive
N#CCC1c2ccccc2CCN1C(=O)Nc1ccc(Cl)cc1 (centres undefined)	inactive
CC1(C)CC(=O)C=C(Nc2ccc(Br)cn2)C1	inactive
COCCNC(=O)CSCc1c(F)cccc1Cl	inactive
Cc1ccc(C(=O)Oc2cccc(NC(=O)c3cccs3)c2)cc1S(=O)(=O)N1CCOCC1	inactive
NC(=O)c1ccccc1N=Cc1ccccn1	inactive

Structure (SMILES)	outcome
Cc1cc(C)cc(NC(=O)CSc2nc3c(c(=O)[nH]2)CN(Cc2ccc(F)cc2)CC3)c1	inactive
COC(=O)C1(O)CC(C(C)C)=NN1C(=O)c1ccc(Cl)cc1 (centres undefined)	inactive
Cc1cccc(CN(C)C)c1OC(=O)N(C)C	inactive
Cc1ccc(/C=C2\SC(=S)N(Cc3ccccc3)C2=O)o1	inactive
COc1ccc(NC2=Nc3cccc4cccc2c34)cc1	inactive
Oc1cccc2ccc[n+](CC(O)Cn3c4ccccc4c4ccccc43)c12 (centres undefined)	inactive
O=C(CSc1ncnc2ccccc12)Nc1cc(S(=O)(=O)N2CCCCC2)ccc1Cl	inactive
COc1ccc(NS(=O)(=O)c2cc(C)ccc2NC(=O)c2cc(C)oc2C)cc1	inactive
COc1ccc(C)cc1C(=O)CCC(=O)Nc1ccccc1N1CCOCC1	inactive
CCn1cc(C(=O)NCc2ccncc2)c(=O)c2cc(F)c(N3CCN(C(=O)c4ccco4)CC3)cc21	inactive
CCCOc1ccc(C(=O)CCC(=O)OCC(=O)N2CC(=O)Nc3ccccc32)cc1	inactive
O=C(CN1CCC(NC(=O)c2cccc(F)c2)CC1)NCc1ccccc1F	inactive
CCCOc1ccc(C(=O)N2CCCC2C(=O)O)cc1 (centres undefined)	inactive
O=C(Nc1nc(-c2ccncc2)cs1)C1c2ccccc2Oc2ccccc21	inactive
O=C1c2[nH]nc(-c3ccccc3O)c2C(c2ccc(F)cc2)N1Cc1ccco1 (centres undefined)	inactive
CCCCNC(=O)OC1CCS(=O)(=O)C1 (centres undefined)	inactive
COC(=O)c1ccccc1NC(=O)NCc1ccc2c(c1)OCO2	inactive
O=C(CN1CCCCCC1)Nc1cccc(Br)c1	inactive
C=CCSc1nnc(-c2ccc(Cl)cc2Cl)o1	inactive
CCCCCOc1ccc(NC(=O)C(=O)NCCC2=CCCCC2)cc1	inactive
Cc1ccc(OCC(=O)N2CCN(S(=O)(=O)c3ccccc3)CC2)c([N+](=O)[O-])n1	inactive
Cc1nc(CC(=O)c2ccc(O)cc2O)cs1	inactive
